In PubChem BioAssay AID624330 (Southern Research Specialized Biocontainment Screening …, 2012):
Hit rate of the full screen: of about 340,000 compounds, about 2,100 (0.62%) were called active.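 How the source made its calls: active means first-screen hits whose inhibition reached a set limit at any dose in the follow-up dose series; inconclusive means inhibition above the set first-screen limit but never retested; inactive means the rest.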 A selection follows. Results with a measured potency or affinity are listed apart.

target: Rac GTPase-activating protein 1 (Homo sapiens) (UniProt Q9H0H5); experiment: blockers of MgcRacGAP-driven Rac1 GTP hydrolysis – biochemical, ADP Hunter fluorescence, primary and confirmatory, confirmation (AID 624330); conditions: MgcRacGAP-stimulated Rac1 GTP hydrolysis, at 30 µM, stronger effect = higher value, GST-tagged Rac1 F28L mutant substrate;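 further: fluorescence reports GDP produced by GAP-driven GTP hydrolysis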
Sequence (Q9H0H5 whole entry, looked up): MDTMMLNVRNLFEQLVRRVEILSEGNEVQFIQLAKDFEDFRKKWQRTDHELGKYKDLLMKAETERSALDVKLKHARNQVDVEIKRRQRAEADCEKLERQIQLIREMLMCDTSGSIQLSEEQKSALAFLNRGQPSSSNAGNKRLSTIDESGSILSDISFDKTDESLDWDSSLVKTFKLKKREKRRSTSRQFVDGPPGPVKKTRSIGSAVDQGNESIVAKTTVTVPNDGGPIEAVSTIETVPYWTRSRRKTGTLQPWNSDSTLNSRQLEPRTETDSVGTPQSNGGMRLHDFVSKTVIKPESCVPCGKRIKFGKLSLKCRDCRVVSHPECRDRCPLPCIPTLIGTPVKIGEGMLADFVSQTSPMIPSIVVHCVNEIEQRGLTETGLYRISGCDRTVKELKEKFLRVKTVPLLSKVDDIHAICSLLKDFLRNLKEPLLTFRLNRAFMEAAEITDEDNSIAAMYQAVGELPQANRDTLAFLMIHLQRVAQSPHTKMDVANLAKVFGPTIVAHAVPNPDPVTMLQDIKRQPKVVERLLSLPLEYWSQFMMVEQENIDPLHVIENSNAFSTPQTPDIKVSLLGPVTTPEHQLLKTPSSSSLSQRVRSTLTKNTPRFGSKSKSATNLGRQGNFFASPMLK

inhibition, inactive:
O=C(Nc1ccc(C(=O)N2CCCCC2)cc1)c1ccc([N+](=O)[O-])cc1 1.12%
Cc1ccccc1-c1cc(C(=O)O)nn1CC1CC(c2cccc([N+](=O)[O-])c2)=NO1 (stereo not drawn) 4.15%
COc1ccc(CCNC(=O)c2cc(C3CC3)nc3c2cnn3C(C)C)cc1 1.51%
O=C(Nn1cnnc1)c1ccc(OC(F)(F)C(F)C(F)(F)F)cc1 (stereo not drawn) 7.79%
CCCNC(=S)NNC(=O)c1cc(-c2cccnc2)nc2ccccc12 0.84%
CS(=O)(=O)c1cccc(C(=O)Nc2cccc(S(=O)(=O)N3CCCC3)c2)c1 3.17%
CC(=O)N1CCN(C(=O)c2ccc(NS(=O)(=O)c3ccc4c(c3)OCCO4)cc2)CC1 5.18%
COc1ccccc1/C=N/NC(=O)CSc1ccc2ccccc2n1 17.4%
O=C(CSc1ccc2ccccc2n1)N/N=C/c1ccccc1O 4.3%
O=C(CNC(=O)c1ccc(Cl)cc1Cl)NCc1ccccn1 -0.06%
CC1CCN(S(=O)(=O)c2ccc3ccccc3c2)CC1 1.45%
CC1CCN(S(=O)(=O)c2ccc3[nH]c(=O)[nH]c3c2)CC1 6.82%
Cc1ccc2c(c1)N(C(C)C(=O)NCc1ccc3c(c1)OCO3)C(=O)CO2 (stereo not drawn) 11.4%
Cc1ccc(C(=O)COC(=O)c2nc3nccc(C)n3n2)c(C)c1 5.3%
NC(=O)c1cc2ccncc2c2ccccc12 8.91%
CC1NC(C)(C)Cc2c1ccc1ccccc21 (stereo not drawn) 2.36%
CC1CC2(CCCCC2)Nc2ccc3ccccc3c21 (stereo not drawn) 12.5%
Cc1cccc(OCC(=O)NNC(=O)C2CCN(c3ncnc4sc(C)c(C)c34)CC2)c1 12.2%
CNc1nc(Nc2ccc(C(C)=O)cc2)nc(OC(C(F)(F)F)C(F)(F)F)n1 8.39%
COc1ccc(Nc2nc(OC)nc(OC)n2)cc1 14.1%
CCCC(C)NC(=O)CN1C(=O)c2cccc3cccc1c23 (stereo not drawn) 7.54%
CN(CCc1ccccn1)Cc1ccc(Cl)c(Cl)c1 27.1%
Cc1cccc(CN(C)CCc2ccccn2)c1 9.5%
CN(CCc1ccccn1)Cc1ccc(Cl)cc1 24%
COc1ccc(CN(C)Cc2ccccc2)c(OC)c1OC 4.85%
CN(CCc1ccccn1)Cc1ccc(Cl)cc1Cl 19.1%
CCc1ccc(CN(C)CCc2ccccn2)cc1 13.2%
Cc1ccc(CN(C)CCc2ccccn2)cc1 13%
COc1ccc(CCN(C)Cc2ccc(OC)c(OCc3ccccc3)c2)cc1OC 18.3%
CC(C)=CCCC(C)=CCN1C(=O)CN(C)C1=O 4.98%
CC(=O)c1cccc(NC(=O)C(C)OC(=O)CCC2CCCCC2)c1 (stereo not drawn) 1.73%
O=[N+]([O-])c1cccc(/C=N/n2cnnc2)c1O 4.49%
Cc1onc(-c2ccccc2Cl)c1C(=O)NCCCN1CCOCC1 12%
NS(=O)(=O)c1ccc(N/N=C/c2cn(-c3ccccc3)nc2-c2cccs2)cc1 2.12%
CCN(CCCCCCN)c1ccc2c(=O)[nH][nH]c(=O)c2c1 3.58%
Cc1ccc(-n2ncc3c(NNC(=O)c4ccco4)ncnc32)c(C)c1 7.64%
CCc1ccc(C2=NN(CCC(=O)NCC3CCCO3)C(=O)CC2)cc1 (stereo not drawn) 11.8%
CCNC(=S)N(CCc1c(C)[nH]c2ccc(OC)cc12)Cc1cccnc1 12.7%
O=C(NCc1ccccc1)c1ccc2c(=O)[nH]c3c(C(=O)NCC4CCCO4)sc(=S)n3c2c1 (stereo not drawn) 16.2%
O=C(NC1CCCCC1)c1sc(=S)n2c1[nH]c(=O)c1ccccc12 10.6%
Cc1ccccc1Cn1nc(C)c(NC(=O)c2cc(CC(C)C)on2)c1C 9.15%
COc1ccc(NC(=O)c2c(NC(=O)CNCc3ccco3)sc3c2CCC3)cc1 15.6%
COC(=O)c1c(NC(=O)c2ccco2)sc2c1CCC2 15.8%
CC(Sc1nncn1C)C(=O)Nc1nnc(C(C)C)s1 (stereo not drawn) -0.22%
CC(=O)CSc1nnc(NC(=O)CCc2ccccc2)s1 2.89%
CCNC(=S)NNC(=O)c1cc(Br)cs1 11.2%
CCCCn1c(N)c(N(Cc2ccccc2OC)C(=O)C(C)Oc2ccc(F)cc2)c(=O)[nH]c1=O (stereo not drawn) 6.07%
C=CCSc1nnc(NC(=O)CSc2nc(CCC)cc(=O)[nH]2)s1 12.2%
COc1cc(NC(=O)CN2C(=O)NC(C)(CCC(C)C)C2=O)cc(OC)c1 (stereo not drawn) -1.63%
CCOC(=O)c1[nH]c2ccccc2c1NC(C)=O 2.46%
COC(=O)c1[nH]c2ccccc2c1NC(=O)c1c(F)cccc1F -14.4%
CCOC(=O)c1[nH]c2ccccc2c1NC(=O)CC -0.8%
COC(=O)c1[nH]c2ccc(C)cc2c1NC(=O)Oc1ccccc1 84.7%
COC(=O)c1[nH]c2cc(OC)c(OC)cc2c1NC(=O)c1cccc(OC)c1 10.8%
CCOC(=O)Nc1c(C(=O)OC)[nH]c2cc(OC)ccc12 8.73%
C=CCOC(=O)Nc1c(C(=O)OC)[nH]c2ccc(Cl)cc12 0.34%
C=CCOC(=O)Nc1c(C(=O)OC)[nH]c2ccccc12 13.1%
N#Cc1c(/N=C/c2cc(Br)cs2)sc2c1CCC2 14.5%
NC(=O)C[C@@H]1NC(=O)[C@H](CCC(=O)O)NC(=O)c2cc([N+](=O)[O-])cc(I)c2OCC[C@@H](C(N)=O)NC1=O 6.13%
CC1CCN(C(=O)CSc2nnc(-c3cccnc3)o2)CC1 7.43%
Cc1cc(C)nc(NC(=NCCc2c[nH]c3ccccc23)NC(=O)Nc2cccc([N+](=O)[O-])c2)n1 8.14%
Cc1ccc(-c2[nH]ncc2/C=C(\C#N)C(=O)NC2CCCCC2)cc1 6.42%
Cc1cc(C)c(C(=O)N2CCCC(C(=O)c3cc(F)ccc3F)C2)o1 (stereo not drawn) 5.58%
CCOC(=O)c1[nH]c2ccc(OC)cc2c1NC(=O)c1cccc(OC)c1 5.01%
CCOC(=O)c1[nH]c2ccc(F)cc2c1NC(=O)c1ccccc1C(=O)O 66%
CCc1ccc(CN(C)C(=O)c2cc(COc3ccc(OC)cc3Cl)on2)nc1 10.7%
c1ccc2nc(-c3nccs3)ccc2c1 1.49%
Oc1ccc(-c2nccc(-c3cccs3)n2)cc1 9.71%
COc1cc(CCCN2CCNC[C@@H]2C(C)O)cc(OC)c1OC (stereo partly drawn) 3.02%
COc1ccc(N2CCN(C(=O)CCCn3c(=O)[nH]c4cc(Cl)ccc4c3=O)CC2)cc1 12.7%
Cc1nnc(SCc2ccc(Cl)c(Cl)c2)s1 5.65%
CCc1noc(C)c1C(=O)NNC(=O)c1ccc(Br)cc1 5.66%
COc1cc(/C=C(\C#N)C(=O)Nc2ccccn2)ccc1O 14.9%
CCOC(=O)/C(C#N)=C/c1ccc(OC)c(OC)c1 5.15%
COCCNC(=O)/C(C#N)=C/c1ccc2c(c1)OCO2 0.46%
N#C/C(=C\c1cccc(O)c1)C(=O)Nc1ccc2c(c1)OCCO2 7.83%
N#C/C(=C\c1ccc2c(c1)OCCO2)C(=O)Nc1ccc(C(=O)O)cc1 8.32%
CCOC(=O)/C(C#N)=C\c1ccc(OC)c(OC)c1 8.76%
Cc1cc(C)c(OCCOCCN(C)C)c(Br)c1 12.7%
CC(C)(C)[C@@H]1C=C(C(N)=O)O[C@H](OCCCCO)C1 4.43%
CN(C(=O)CN1C(=O)NC(C)(c2cccc(Br)c2)C1=O)C1CCCCC1 (stereo not drawn) 6.93%
COc1ccc2nc(SCCOC(=O)Nc3ccc(Cl)cc3)nc(C)c2c1 9.72%
CC1=C(C(=O)NC2CC(C)(C)Cc3c2cnn3-c2cccc(F)c2)OCCO1 (stereo not drawn) -2.86%
CCC(C(=O)Nc1cc(C)nn1-c1nc(C)cc(C)n1)c1ccccc1 (stereo not drawn) 13.7%
O=C1NN(c2ccccc2)C(=O)/C1=C\c1ccccc1 21.7%
O=C1NN(c2ccccc2)C(=O)C1=Cc1ccccc1 13.7%
O=C1NN(c2cccc(Br)c2)C(=O)/C1=C\c1ccc(O)cc1 14.5%
COc1cccc(/C=C2/C(=O)NN(c3ccc(Br)cc3)C2=O)c1O 13.4%
CCC1CCCCN1C(=O)CCS(=O)(=O)c1ccc2c(c1)CCN2C(C)=O (stereo not drawn) 8.33%
CCOc1ccc(N(CC(=O)Nc2ccccc2OC)S(C)(=O)=O)cc1 9.6%
C/C(=N\NC(=O)OC(C)(C)C)c1ccccc1Br -4.8%
CCCc1cc(=O)[nH]c(SCC(=O)N2CCCCCC2)n1 2.49%
COc1ccc(N2CCN(C(=O)CCS(=O)(=O)c3cccc4nsnc34)CC2)cc1 28%
Cn1nnnc1SCC(=O)Nc1cc(S(=O)(=O)N2CCCC2)ccc1Cl 4.66%
CC(/C=N/n1cnnc1)=C\c1ccccc1 3.71%
CC(/C=N/n1c(-c2ccccc2)n[nH]c1=S)=C\c1ccco1 24.1%
CC(=C/c1ccccc1)/C=N/n1cnnc1 -1.27%
CC(=C/c1ccccc1)/C=N/n1c(C)n[nH]c1=S 15.2%
